# Compounds with a hit are over-represented: about 1.3% of the library has one in this group of screens.
# Sa RN4220 lethal: growth inhibition of S. aureus RN4220, primary screen, OD600. AID 1259311, 2017. 16 h. 330,000 compounds, 0.33% hits. inhibition, % (test concentration not listed); in the data active = inhibition above about 85%;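 note: plate controls were untreated cells for no effect and reference antibiotic for full effect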
# Mtb hypoxia rep: PubChem AID 1159583 | M. tuberculosis hypoxia-regulated fluorescent reporter, fluorescence | fluorescence inhibition, % (test concentration not listed) | 300,000 compounds, 0.1% hits; in the data active = fluorescence inhibition mostly above about 23%, no sharp cut-off; inactive = mostly below about 17%
# PfHsp40 yeast: rescue of yeast from PfHsp40 toxicity, primary screen, S. cerevisiae, ATP luminescence; S. cerevisiae expressing PfHsp40, growth rescue; growth rescue, % at 12.5 µM; 340,000 compounds, 0.68% hits; in the data active = growth rescue above about 28%, passing the limit was not always enough;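 note: yeast W303a lacking pdr1 and pdr3 grown in galactose medium; growth measured after three days at 30 °C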
# MazEF act: activators of E. coli MazEF toxin-antitoxin RNase, primary screen, biochemical, fluorescence, uHTS. AID 504720, 2011. FAM/BHQ RNA-DNA oligo cleavage fluorescence, 5 h. 350,000 compounds, 0.32% hits. activation, % at 20 µM. Endoribonuclease toxin MazF (Escherichia coli (strain K12)), P0AE70; in the data active = activation above about 50%
# TcdB GH inh: TcdB glycohydrolase inhibitors, primary screen, biochemical, single point, plate reader; 350,000 compounds, 0.24% hits; AID 652162, 2013; TcdB glycohydrolase enzymatic assay; inhibition, % at 9.99 µM; in the data active = inhibition above about 10%
# Sa ugtP lethal: growth inhibition of ugtP-null S. aureus, primary screen, RN4220 ugtP deletion, OD600; 16 h; growth inhibition, % (no concentration beside the values); 330,000 compounds, 0.54% hits; AID 1259309, 2017; in the data active = growth inhibition above about 68%;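 note: plate controls were untreated wells for no effect and antibiotic for full effect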
# The depositor's hits bear a star; x = not tested or not shown.
SMILES,Sa RN4220 lethal,Mtb hypoxia rep,PfHsp40 yeast,MazEF act,TcdB GH inh,Sa ugtP lethal
COc1ccc(S(=O)(=O)N2CCCC2C(=O)Nc2ccc(C)cc2)cc1 (configuration not stated),2,19,-2,7,x,13
Cc1cccc(C(=O)c2cnc3ccccc3c2-c2ccccc2)c1,-1,18,7,-8,x,88*
CC(Sc1ncnc2ccccc12)C(=O)Nc1ccc2c(c1)OCO2 (configuration not stated),-1,x,42*,9,x,1
CCOC(=S)SCC(=O)Nc1nc(-c2ccc(Br)cc2)cs1,-13,12,0,2,1,99*
COc1ccc(C2CC(=O)C=C(c3ccc4[nH]ccc4c3)C2)cc1OC (configuration not stated),1,0,x,x,x,-3
NC(=O)C1CCCNc2c(F)cc([N+](=O)[O-])cc2C(=O)NC(CCC(=O)O)C(=O)NC(CO)C(=O)N1 (configuration not stated),2,4,x,x,x,-2
C[C@@H]1CN([C@@H](C)CO)C(=O)c2cc(C3=CCCCC3)cnc2O[C@H]1CN(C)Cc1ccncc1,x,x,x,x,-2,x
CC(=NNC(=O)c1c(Cl)c(C)nn1C)c1cccc(NC(=O)COc2ccccc2)c1,14,13,x,x,x,2
CN(CC=CC#CC(C)(C)C)Cc1cccc2ccccc12,-6,1,x,x,x,89*
CCCCC(=O)NC(c1ccc(Cl)cc1)c1ccc2cccnc2c1O (configuration not stated),x,x,-1,-4,1,x
O=c1[nH]nc(-c2ccc([N+](=O)[O-])o2)c(=O)[nH]1,6,25,1,3,1,17
CC1CCN(c2nc(-c3cccnc3)nc3scc(-c4ccccc4)c23)CC1,2,10,0,-38,0,-10
CC(=O)N1CC(=O)Nc2ccc(Br)cc2C1c1ccc(F)cc1 (configuration not stated),2,-3,85*,11,1,10
CC1(C)C(O)CC[C@@]2(C)C1CC[C@]1(C)C2C(=O)C=C2C3C[C@@](C)(C(=O)O)CC[C@]3(C)CC[C@]21C (some centres not stated),6,-5,x,x,x,87*
CC(=O)Nc1ccccc1O,8,-3,1,7,20*,-3
CC1=CC(=C2N=C(c3ccccc3)OC2=O)C=C(C)O1,7,5,-2,306*,x,3
Cc1ccc(NC(=O)CSCC(=O)N2CCN(c3cccc(C(F)(F)F)c3)CC2)cc1,1,5,41*,-4,1,10
Nc1ccc(S(=O)(=O)Nc2cnc3c(Cl)cccc3n2)cc1,x,x,1,13,-2,x
COc1ccc(S(=O)(=O)N2CCC[C@H]2C(=O)N2CCC[C@H]2C(=O)NCc2ccncc2)cc1C,x,x,x,x,10*,x
Cc1cc(C(=O)NN=Cc2cccnc2)n[nH]1,5,12,x,x,x,1
Cc1ccc(S(=O)(=O)N2CC(C(=O)O)=CCC2c2ccc(Cl)cc2)cc1 (configuration not stated),10,9,x,x,x,5
COc1cc(NC(=O)CC(C)=NNC(=O)C2CCCCC2)c(OC)cc1Cl,0,-12,x,x,x,5
O=C(OCC(=O)c1ccc(Cl)cc1Cl)c1ccccn1,8,30*,-2,9,1,10
Clc1ccc2c(c1)Nc1ccccc1CC2,6,10,4,13,-1,89*
Nc1nc(SCC(=O)Nc2ccc(S(N)(=O)=O)cc2)n[nH]1,-1,1,-1,6,2,6
SMILES,Sa RN4220 lethal,Mtb hypoxia rep,PfHsp40 yeast,MazEF act,TcdB GH inh,Sa ugtP lethal
Cc1ccccc1NC(=S)Nc1cccc2cnccc12,1,13,0,-1,2,2
CN(C)c1ccc(-n2cccc2/C=C/[N+](=O)[O-])cc1,x,x,230*,-12,0,x
Cc1ccc(-c2csc(NC(CO)c3nc4ccccc4n3CCOCCO)n2)cc1 (configuration not stated),3,-4,34*,2,2,5
O=C(NN=Cc1ccccn1)C1CC1,3,3,x,x,x,0
CCOC(=O)c1c(N)sc(C(O)(C(F)(F)F)C(F)(F)F)c1-c1ccc(F)cc1,56,-3,0,2,x,1
O=C1c2ccccc2C(Nc2ccc(S(=O)(=O)N3CCCCCC3)cc2)N1c1ccccn1 (configuration not stated),-16,6,0,94*,0,-11
